This note sets out measurements from PubChem BioAssay AID1347426 (Functional Genomics Laboratory (NCATS/FGL), 2020).

Among all 31,000 sequences or so, about 1,400 (4.5%) were called active. Many of the other results were omitted from the sample, so actives are more common in it than they were. Unmarked numbers belong to inactive results.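 The calls were made as follows: active = median seed-adjusted z-score above 1 or below -1; inactive = the rest.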

A short description of the test: Novel Modifiers of Survival Motor Neuron (SMN) Protein: Gene Identification via Genome-wide siRNA Screen. The settings on record: HEK293T SMN2-luciferase reporter, siRNA knockdown, 72 h; actives lie on both sides. An excerpt:
Spinal muscular atrophy (SMA) is the most common neuromuscular autosomal recessive disorder and one of the leading genetic causes of infant death. SMA results from mutations inducing loss of function or deletion in the survival of motor neuron-1 gene (SMN1), leading to deficiency of the survival motor neuron (SMN) protein. Although a second nearly identical gene, SMN2, is retained in humans, its expression primarily produces an aberrantly spliced isoform that is largely unstable and quickly degraded. We performed a genome-wide RNAi screen using a cell-based reporter assay to identify genes and pathways that modulate SMN protein stability. The screen identified over 200 genes that led to the greatest increase or decrease in luciferase expression.
Using HEK293T cells stably expressing a luciferase reporter that combines the promoter and splicing based cassettes in tandem with the major portion of the native SMN2 cDNA with luciferase, we performed a genome-wide RNAi screen to identify modulators of SMN protein levels. Luciferase is expressed when full-length SMN protein is generated with luminescence signal proportional to SMN protein levels. Our luciferase-based reporter assay was used to screen Ambion Silencer Select Human Druggable Genome siRNA library (10418 genes, 3 unique siRNAs per gene) using lipid-based reverse transfection.
Briefly, 1 pmol of each siRNA was spotted to a well of a 384-well plate (Corning, Corning, NY) and 20 microL of serum-free DMEM containing […] of Lipofectamine RNAiMax (Life Technologies, Carlsbad, CA) was then added to each well. Transfected cells were maintained at 37 degrees C in 5% CO2 for 72 hours, 20 microL of ONE-Glo Reagent (Promega) was added to wells for luciferase quantification. Raw luminescence reads were normalized to Ambion(R) Silencer(R) Negative Control #2 siRNA, then log10 transformed. A robust statistical measure of median absolute deviation (MAD) to standardize siRNA activities from each screen. Common Seed Analysis was used to help prioritize clean hits as opposed to those appearing to arise from seed based off-target effects. Candidate modulators were defined as the genes having a MAD score greater than 1.0 or less than -1.0.
Regarding GGAUAUCACAGAAGGAUAUTT against ANXA4, the median seed-adjusted z-score is -0.0932.
With GCUGAGCUCAGUAACCACATT against LCAT the figure was 0.526; with UACAUAUGCUGGACAGAAATT against SSU72, -1.64 (active); with GGAGCAUAAAGUAGACCGATT against ABCA10, -0.104.
With GGAGAGAGCAGUUUCAACATT against HSPB8 the figure was 0.207.
The same measure for GAACUUACCUUCAACUACATT against NSD1: -0.372.
CAGACUCCCUCAUCACCAATT against ALAS1: the median seed-adjusted z-score is -1.15 (active).
With CUCUACCAACAAUCACAAATT against NPTN the figure was 0.133; with GCAUUUCGCCUGACCAUUATT against SENP1, 0.625.
The same measure for GAGUGACUGUAGAGCCUCATT against GCS1: 0.819; for GGAUGGUCUUUUAGUAAGATT against CBR4: -0.66; for CACCGGAGGUUUAUCACAATT against AMDHD2: -0.0707.
The same measure for GUCACGUACUCGCUGCUGATT against SMAD6: -0.167; for CAUUGCAAGUUGUUCUUGATT against GJA4: -0.18.
Take GGCAUUAUCUGGAUCACUUTT against PATE1: the median seed-adjusted z-score was 1.21 (active).
With GGAAAAAUCUAAGAAGCAATT against ZC3H11A, the median seed-adjusted z-score is -0.137.
The same measure for GGAGAGAGCGUGUCCUACATT against SIRPA: -0.153; for GCUUUCAUCGGCUCCAUAATT against CARM1: 0.317.
With GACUCGUGGUUUGAAGUGATT against ZNRF1, the median seed-adjusted z-score was -0.808.
With AGCUUGAAAUCUCAUGGAATT against SPINK5L2 the figure was 0.482; with GAUCUGGUCGAGUUUAAAATT against NAT2, -0.0495; with CAGGAGCAGUUAGACUUAATT against DNALI1, 0.699.
The same measure for UCGAUAUUCUAAGAUCACATT against UBE2D3: 1.62 (active).
With GCUUUACAACAAUCACAUATT against AMIGO2 the figure was -0.258; with CUAUCCACCAUACAUUUCATT against NTM, 0; with CAGCUGUACCGAUUAAGCATT against MEP1A, 0.209.
In the case of GGCUAACUACUGAGCUGAATT against C1RL, the median seed-adjusted z-score is -0.148.
The same measure for GCAAAUCUAUUUUCGGAAATT against AGTPBP1: -0.201.
With CAGUCUGCCGAAGAAGUAATT against CDC2L1 the figure was -1.14 (active); with GCACGUACUUGAUUCAGCATT against ZNF34, 0.0391.
The same measure for GGCUUCACCUAAAAACGUATT against BRCA2: 0.
GCCUAUGAUUUAGGACUAATT against MNDA: the median seed-adjusted z-score is 0.232.
With AGAGACCCAUGGGAACAAATT against SIGMAR1 the figure was -1.4 (active); with CUAUCAUGGAAGAUGCUGATT against B3GNT4, 0.124; with GGAGGACAUCGACCAGAUATT against APBA1, 0.305.
With GCAUUGGAGGUGAUCCUUUTT against SUCLG1 the figure was -0.63; with CCAACGACCUGGUUAUGAATT against FBP1, -0.221; with CAAUCAAAGGGAAACUUGATT against TPT1, 0.236.
With GCAGUACGGAAGCUACCGATT against SS18L1 the figure was -0.174; with GCAUCAAGAUUUUCCGCUUTT against SLC26A2, -1.25 (active).
As for GAUUUCUAGGCAUCCCGUATT against ARSA, the median seed-adjusted z-score is 0.0938.
The same measure for GUAUUCCAGCGAAUCCGAUTT against PAK7: -0.202.
On to GUGUAGGGAUAGUUACCAATT against ZNF518A, for which the median seed-adjusted z-score was -0.252.
With GGAAUGAUACCAUACCGAATT against NUP93 the figure was 1.01 (active); with CAUCAAACCUGGGAACAAATT against ZNF225, 0.0761; with GGAGGGAUGGUUACUGUUATT against TOX4, 0.
With GGAAGUUCGCAGAAAAGUATT against PDIA5 the figure was 0.989.
With GCUUUGUGAACGACAAUUATT against RABGGTB the figure was -0.856; with GCUCAGUUCUCGUCAAGGATT against ARIH2, 0.0449; with GAAGCUUGAGGAACACGAATT against GOLGB1, 0.0851.
For GAAUGCAUGUGAUCACCUATT against SF3B14, the median seed-adjusted z-score was -1.26 (active).
The same measure for CCAACAUCGAGUCCCUCAATT against SLC29A3: -0.0626; for GGCGAACAGUUCUACAUGUTT against IFT57: -1.1 (active).
The same measure for GCCUCAGAGUUCACGGACATT against ROBO4: -0.431.
The same measure for CAACCACCAUCUGACCUUUTT against MMP15: -0.0489.
Turning to GGCCGAAUUUAUAAAGGAATT against CHI3L1, the median seed-adjusted z-score was 0.145.
With GGCUUAUGGGUGUUCGGAUTT against POLK the figure was -0.102.
The same measure for CUAUCAAUCCCAGCACUAATT against CDKL3: 0.243; for GCAGUUGAAUUAUCACAGUTT against UQCRFS1: -1.28 (active); for GUAGGACCCUAAUAUCGAUTT against TEP1: -0.495.
With CUCCUGUACUCUUCAGAGATT against PTOV1 the figure was 0.115; with GGAGACUUACUACCUAUAATT against PARD6B, 0.315; with CAAAGACAAGGUCCCAUUUTT against IFI35, 0.105.
GCUUGCACUUAAUCUCACATT against LAMB2: the median seed-adjusted z-score was 1.12 (active).
With GCAAAACCCUGGAAGGAUATT against KCTD11 the figure was 0.374.
With GAAUAAGCCGUGUACUGAUTT against CASD1 the figure was 0.202; with AGAAUGCACCAAACAAACATT against DOLPP1, 0.00977.
The same measure for GGAAGUCUCUUGUCUGCAATT against RNASEL: 0; for GCUGUAGCCUUGAUGCCUATT against INMT: 0.863; for GCCUCUUAAUUUACCAGAATT against OGN: 0.0889.
On to GGCUAUUAACCGAAGCAAATT against TSPAN31, for which the median seed-adjusted z-score is -1.13 (active).
With CUUGCACUCCUGUCCAUAATT against AP3B1 the figure was 0.31; with GGAUUAAGCCCUUCGAAGATT against SOCS5, 0.312; with AGGCAUUCCUCGGAAGUCATT against SMAD7, -0.25.
With GGAACUACCAGAUCGGGAATT against MYO9B the figure was -0.0287; with CAAAACAGACCGAAAGAAATT against DBX2, 0.244; with CGAUUUGAAGGUCCAUAUATT against DNAJC2, -0.0357.
CCAAACCACUACAACCCUUTT against RPP21: the median seed-adjusted z-score was -1.09 (active).
Consider GCACCAAACUUAGCUACGATT against DIS3L2, for which the median seed-adjusted z-score is -0.265.
The same measure for GAACCAGGAGAGAAUAGAATT against PDGFRL: 0.0203; for GCUCUAGGCUUCAAGGCAATT against CTSL3: 1.07 (active).
With AGCUUUCUUGAGCACCUGATT against LRRC32 the figure was 0.0464; with GCCUUGUAAAAAUCAACUUTT against ZNF528, -0.0746; with AAAGCGCAAUUGGUGGUAATT against DYNLT1, 0.764.
The same measure for CAUUAACAUUGUUCGCAAATT against ACO2: -1.57 (active); for CAAAGAUUCUGACUGAUGATT against GPATCH4: -0.519.
For the sequence GACACUUGCUUAGAAGUAATT against LRP12, the median seed-adjusted z-score is 0.416.
The same measure for GCAGGAUUGUGAUCCACCATT against PCGF3: 0.876; for GCAUCAUCGGUACCCAGUUTT against MPO: -0.223.
The same measure for UGAACUACGUGACCGCGAATT against ELAVL1: 0.316; for GAAAUCUUCUUACGAAAAATT against XPO7: 0.546; for ACAUCAAAACACCAGCUUUTT against YBX2: 0.362.
With GAGCUUAGUGAUAAUAUAATT against ANP32E the figure was -0.0648.
For GGCUAUAGGGUGUAUAUUUTT against CDK8, the median seed-adjusted z-score was -1.47 (active).
On to GCAGAUGUAUAAGAAGGCATT against RRM2, for which the median seed-adjusted z-score is -3.84 (active).
The same measure for GCAGUUACCCGCAUACCAATT against CALCR: -0.404; for GAGAUUGGGUGGAAGAGAATT against FOXD2: -0.0853; for CCGUGGACCAGUACUUUUATT against MAN2B1: -0.246.
The same measure for CCACUCCAUUGAAGAUGUATT against SREBF1: -0.0469; for CCAUUGACAAUUCAACUUATT against ST8SIA1: -0.25; for GCUCCGAAGUGUUUACAAUTT against DQX1: -0.297.
With AGGCAAACGUGUUCGUGCATT against IGFALS the figure was 0.0888.
Take GCAAGACCAUCAACAAGAUTT against CHRNE: the median seed-adjusted z-score was 0.349.
With GCACCUUCGUCUACAAGGATT against PDE6A the figure was 1.25 (active); with AGAUGUACCUAUGUCAAGATT against OVOL1, -0.0414; with GGUGCGGCCCUAUUACUUUTT against RPUSD2, -0.215.
The same measure for CGGGAUAAUUUUGACAAGATT against NXF2: -0.0513.
Consider GGGUUUAACUUUCAGAGAUTT against VN2R1P, for which the median seed-adjusted z-score is -0.25.
